According to PubChem BioAssay (EPA / NIEHS):
Calls of active or inactive are those of the source. The calls were made as follows: active = hit-call score of the fitted dose curve at least 0.9, where 1 is the maximum; inactive = score below 0.9.

How the values were obtained:
Conditions in all cases: mRNA level, 48 h; actives raise or lower the signal
[1] = read-out: Cytochrome P450 (CYP24A1), CYP24A1 (gene 1591); assay: LTEA_HepaRG_CYP24A1: Life Technologies and Expression Analysis (LTEA) Assay for Cytochrome P450 (CYP24A1) using HepaRG (AID 2283478)
Summary of the method: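 qRT-PCR read-out: CYP24A1 transcript levels normalized to three housekeeping genes, bidirectional curve fits against 0.5% DMSO baseline. Human HepaRG cells treated 48 h with chemicals at eight concentrations from 100 uM in half-log steps.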

[2] = read-out: cysteine-aspartic acid protease (CASP8), CASP8 (gene 841); assay: LTEA_HepaRG_CASP8: Life Technologies and Expression Analysis (LTEA) Assay for cysteine-aspartic acid protease (CASP8) using HepaRG (AID 2283480)
Summary of the method: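 CASP8 transcript measured by TaqMan qRT-PCR with ACTB/GAPDH/POLR2A normalization, after 48 h chemical exposure of HepaRG cells in serum-free induction medium. Eight concentrations, top 100 uM, half-log steps, 0.5% DMSO vehicle; fits in both directions versus DMSO.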

[3] = read-out: Cytochrome P450 (CYP2B6), CYP2B6 (gene 1555); assay: LTEA_HepaRG_CYP2B6: Life Technologies and Expression Analysis (LTEA) Assay for Cytochrome P450 (CYP2B6) using HepaRG (AID 2283481)
Summary of the method: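 Read-out is CYP2B6 mRNA by TaqMan qRT-PCR, normalized to three housekeeping genes and fitted bidirectionally against 0.5% DMSO baseline. Human HepaRG cells received test chemicals for 48 h, top concentration 100 uM, half-log dilutions.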

CYP2C8 (gene 1558) = assay: LTEA_HepaRG_CYP2C8: Life Technologies and Expression Analysis (LTEA) Assay for CYP2C8 using HepaRG (AID 2283483)
Summary of the method: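 CYP2C8 expression measured by TaqMan qRT-PCR and normalized to three housekeeping genes. HepaRG cultures were treated for 48 h with an eight-point half-log series topping at 100 uM, vehicle 0.5% DMSO, duplicates; fitted both directions against DMSO.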

CYP2C9 (gene 1559) = assay: LTEA_HepaRG_CYP2C9: Life Technologies and Expression Analysis (LTEA) Assay for CYP2C9 using HepaRG (AID 2283484)
Summary of the method: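 CYP2C9 transcript level, quantified by TaqMan qRT-PCR against three housekeeping genes, was fitted bidirectionally relative to 0.5% DMSO. HepaRG cultures were treated 48 h, in duplicate, at eight half-log concentrations topping at 100 uM.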

CYP2E1 (gene 1571) = assay: LTEA_HepaRG_CYP2E1: Life Technologies and Expression Analysis (LTEA) Assay for CYP2E1 using HepaRG (AID 2283485)
Summary of the method: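 Assay uses 48 h exposure of HepaRG hepatic cells, eight concentrations to 100 uM. Expression of CYP2E1 is quantified by TaqMan qRT-PCR with ACTB, GAPDH and POLR2A normalization; curves fitted in both directions relative to vehicle.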

CYP4A11 (gene 1579) = assay: LTEA_HepaRG_CYP4A11: Life Technologies and Expression Analysis (LTEA) Assay for CYP4A11 using HepaRG (AID 2283486)
Summary of the method: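 CYP4A11 transcript levels were quantified by TaqMan qRT-PCR after HepaRG human liver cells were treated for 48 hours with test chemicals (top 100 uM, half-log dilutions, 0.5% DMSO). Gain or loss of signal was fitted relative to DMSO.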

[4] = read-out: Cytochrome P450 3A4 (Homo sapiens) (UniProt P08684); assay: LTEA_HepaRG_CYP3A4: Life Technologies and Expression Analysis (LTEA) Assay for CYP3A4 using HepaRG (AID 2283487)
Summary of the method: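 CYP3A4 transcript measured by TaqMan qRT-PCR and normalized to three housekeeping genes after 48 h chemical exposure of human HepaRG cells. Top concentration 100 uM, half-log steps, 0.5% DMSO vehicle; gain or loss fitted against DMSO baseline.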

[5] = read-out: DNA damage-inducible transcript 3 (DDIT3), DDIT3 (gene 1649); assay: LTEA_HepaRG_DDIT3: Life Technologies and Expression Analysis (LTEA) Assay for DNA damage-inducible transcript 3 (DDIT3) using HepaRG (AID 2283488)
Summary of the method: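 Eight-point concentration-response (100 uM highest, half-log dilutions) in HepaRG, 48 h, duplicate wells. Endpoint: qRT-PCR mRNA, normalized (ACTB, GAPDH, POLR2A), bidirectional fitting with DMSO as baseline.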

[6] = read-out: Pro-epidermal growth factor (Homo sapiens) (UniProt P01133); assay: LTEA_HepaRG_EGF: Life Technologies and Expression Analysis (LTEA) Assay for Epidermal growth factor (EGF) using HepaRG (AID 2283489)
Summary of the method: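 qRT-PCR readout of EGF transcript after 48 h chemical exposure of HepaRG cells; eight concentrations from 100 uM down in half-log steps, duplicate wells, 0.5% DMSO vehicle. Bidirectional curve fitting against DMSO baseline.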

[7] = read-out: Early growth response protein 1 (EGR1) transcription factor, EGR1 (gene 1958); assay: LTEA_HepaRG_EGR1: Life Technologies and Expression Analysis (LTEA) Assay for Early growth response protein 1 (EGR1) transcription factor using HepaRG (AID 2283490)
Summary of the method: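 EGR1 transcript levels quantified by qRT-PCR (Fluidigm arrays) against three housekeeping genes after 48 h chemical exposure of HepaRG cells. Eight-point half-log series topping at 100 uM, 0.5% DMSO vehicle, analyzed for gain or loss.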

[8] = read-out: Ezrin (EZR), EZR (gene 7430); assay: LTEA_HepaRG_EZR: Life Technologies and Expression Analysis (LTEA) Assay for Ezrin (EZR) using HepaRG (AID 2283491)
Summary of the method: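 HepaRG, 48 h chemical exposure, 8-pt half-log series from 100 uM, 0.5% DMSO vehicle, duplicates. Read-out: EZR mRNA by TaqMan qRT-PCR (Fluidigm array), housekeeping-normalized; bidirectional curve fit vs DMSO baseline.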

[9] = read-out: Cytochrome P450 3A7 (Homo sapiens) (UniProt P24462); assay: LTEA_HepaRG_CYP3A7: Life Technologies and Expression Analysis (LTEA) Assay for CYP3A7 using HepaRG (AID 2283492)
Summary of the method: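 CYP3A7 transcript levels were read by TaqMan qRT-PCR on Fluidigm arrays after 48 h chemical exposure of human HepaRG cells, with housekeeping-gene normalisation. Eight half-log concentrations up to 100 uM in 0.5% DMSO were tested in duplicate.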

CYP3A5 (gene 1577) = assay: LTEA_HepaRG_CYP3A5: Life Technologies and Expression Analysis (LTEA) Assay for CYP3A5 using HepaRG (AID 2283493)
Summary of the method: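 Readout was CYP3A5 mRNA by qRT-PCR. HepaRG cultures were exposed for 48 h in serum-free induction medium to chemicals at up to 100 uM, and responses were fitted in both directions relative to DMSO vehicle.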

[10] = read-out: Fatty Acid-Binding Protein 1 (FABP1), FABP1 (gene 2168); assay: LTEA_HepaRG_FABP1: Life Technologies and Expression Analysis (LTEA) Assay for Fatty Acid-Binding Protein 1 (FABP1) using HepaRG (AID 2283494)
Summary of the method: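 FABP1 expression by TaqMan qRT-PCR, normalised to three housekeeping genes, in HepaRG cells after 48 h chemical treatment. Eight-point half-log series topping at 100 uM in 0.5% DMSO, duplicates; gain or loss fitted relative to vehicle.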

[11] = read-out: Cytochrome P450 4A22 (Homo sapiens) (UniProt Q5TCH4); assay: LTEA_HepaRG_CYP4A22: Life Technologies and Expression Analysis (LTEA) Assay for Cytochrome P450 4A22 (CYP4A22) using HepaRG (AID 2283495)
Summary of the method: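 HepaRG, 48 h post-plating -> serum-free induction medium; dosed 48 h, duplicate, 8 conc. (100 uM top, half-log), 0.5% DMSO. Readout: CYP4A22 mRNA by qRT-PCR, ACTB/GAPDH/POLR2A normalization; gain/loss fit relative to DMSO.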

[12] = read-out: Cytochrome P450 7A1 (Homo sapiens) (UniProt P22680); assay: LTEA_HepaRG_CYP7A1: Life Technologies and Expression Analysis (LTEA) Assay for Cytochrome P450 7A1 (CYP7A1) using HepaRG (AID 2283496)
Summary of the method: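 Using 0.5% DMSO as vehicle and baseline, chemicals were tested in duplicate over an 8-point range from 100 uM on HepaRG cells for 48 h; qRT-PCR signals were normalised to ACTB, GAPDH and POLR2A.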

[13] = read-out: Glutathione S-Transferase (GSTA2), GSTA2 (gene 2939); assay: LTEA_HepaRG_GSTA2: Life Technologies and Expression Analysis (LTEA) Assay for Glutathione S-Transferase (GSTA2) using HepaRG (AID 2283497)
Summary of the method: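 GSTA2 transcript levels came from Fluidigm TaqMan qRT-PCR normalized to three housekeeping genes, fitted in both directions against DMSO. HepaRG cultures received chemicals for 48 h in serum-free induction medium (0.5% DMSO), 8 half-log concentrations up to 100 uM, duplicate.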

[14] = read-out: Cytochrome P450 2C19 (Homo sapiens) (UniProt P33261); assay: LTEA_HepaRG_CYP2C19: Life Technologies and Expression Analysis (LTEA) Assay for CYP2C19 using HepaRG (AID 2283482)
Summary of the method: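 HepaRG, 48 h chemical exposure, 8-pt half-log series from 100 uM in 0.5% DMSO, duplicates. Readout: CYP2C19 mRNA by TaqMan qRT-PCR, housekeeping-normalized. Bidirectional fit vs DMSO baseline; phenobarbital 1mM as induction control.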

Measured: AC50

Cytochrome P450 3A4 (Homo sapiens), sequence (P08684 whole entry, looked up): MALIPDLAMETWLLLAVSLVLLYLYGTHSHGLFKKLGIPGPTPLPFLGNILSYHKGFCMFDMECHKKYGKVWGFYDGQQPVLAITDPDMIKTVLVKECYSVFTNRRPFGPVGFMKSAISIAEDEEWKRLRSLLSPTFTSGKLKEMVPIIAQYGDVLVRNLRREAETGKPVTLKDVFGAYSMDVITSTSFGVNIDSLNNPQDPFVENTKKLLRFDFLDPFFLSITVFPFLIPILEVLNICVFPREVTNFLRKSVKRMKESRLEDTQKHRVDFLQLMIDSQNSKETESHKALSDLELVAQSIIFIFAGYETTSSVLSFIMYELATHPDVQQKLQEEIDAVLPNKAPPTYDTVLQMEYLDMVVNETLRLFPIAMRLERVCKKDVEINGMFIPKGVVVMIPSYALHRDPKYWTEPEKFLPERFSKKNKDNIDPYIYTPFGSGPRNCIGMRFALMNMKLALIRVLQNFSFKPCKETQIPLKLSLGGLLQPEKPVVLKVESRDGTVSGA
Cytochrome P450 3A7 (Homo sapiens), sequence (P24462 whole entry, looked up): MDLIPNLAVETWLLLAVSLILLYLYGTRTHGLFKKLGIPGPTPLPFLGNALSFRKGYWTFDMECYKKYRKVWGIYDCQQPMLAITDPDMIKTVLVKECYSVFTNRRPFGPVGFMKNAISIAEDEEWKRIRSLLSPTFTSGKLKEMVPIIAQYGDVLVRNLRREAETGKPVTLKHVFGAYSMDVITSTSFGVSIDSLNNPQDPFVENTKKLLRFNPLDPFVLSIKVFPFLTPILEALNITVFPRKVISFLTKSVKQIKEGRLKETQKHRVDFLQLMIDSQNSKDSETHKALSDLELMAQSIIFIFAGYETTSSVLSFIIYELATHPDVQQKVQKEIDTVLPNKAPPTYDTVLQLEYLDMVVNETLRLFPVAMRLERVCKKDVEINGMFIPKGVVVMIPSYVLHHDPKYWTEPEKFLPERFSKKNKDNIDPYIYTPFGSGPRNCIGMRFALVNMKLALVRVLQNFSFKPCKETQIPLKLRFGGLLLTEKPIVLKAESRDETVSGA
Cytochrome P450 2C19 (Homo sapiens), sequence (P33261 whole entry, looked up): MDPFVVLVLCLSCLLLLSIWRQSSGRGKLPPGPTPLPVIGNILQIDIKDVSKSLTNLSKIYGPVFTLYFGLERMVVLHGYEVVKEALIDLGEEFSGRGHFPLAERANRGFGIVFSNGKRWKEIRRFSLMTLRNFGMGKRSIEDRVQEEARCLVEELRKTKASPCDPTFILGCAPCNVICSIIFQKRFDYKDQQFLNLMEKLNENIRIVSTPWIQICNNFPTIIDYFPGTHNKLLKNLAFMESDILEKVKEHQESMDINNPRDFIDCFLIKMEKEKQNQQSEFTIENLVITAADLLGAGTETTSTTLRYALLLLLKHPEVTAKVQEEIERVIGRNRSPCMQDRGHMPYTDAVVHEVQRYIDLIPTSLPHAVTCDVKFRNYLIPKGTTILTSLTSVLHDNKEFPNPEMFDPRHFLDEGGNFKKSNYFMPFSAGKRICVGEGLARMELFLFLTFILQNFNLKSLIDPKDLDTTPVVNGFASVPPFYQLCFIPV

c1ccc2cc3c(ccc4ccccc43)cc2c1
inactive: [1] | [2] | [6] | [8]
active: [3] 9.39 µM | CYP2C8 (gene 1558) 13.7 µM | CYP2C9 (gene 1559) 11.8 µM | CYP2E1 (gene 1571) 22.3 µM | CYP4A11 (gene 1579) 32.8 µM | [4] 3.99 µM | [5] 17.7 µM | [7] 27.9 µM | [9] 15.7 µM | CYP3A5 (gene 1577) 7.18 µM | [10] 21.7 µM | [11] 26 µM | [12] 20.6 µM | [13] 8.52 µM

COCC(C)O (stereo unspecified)
not listed: [14]
inactive: all other assays above

COCC(C)OCC(C)O (stereo unspecified)
not listed: CYP4A11 (gene 1579) | [7]
inactive: all other assays above

CN1CCN(c2ccccc2/C=C2\SCCN(c3ccc(Cl)c(Cl)c3)C2=O)CC1
active: [2] 93.4 µM | [3] 50 µM | CYP2E1 (gene 1571) 12.8 µM | [5] 50 µM | [8] 50 µM | [10] 50 µM | [11] 15.8 µM | [12] 93.9 µM
inactive: [1] | CYP2C8 (gene 1558) | CYP2C9 (gene 1559) | [4] | [6] | [9] | CYP3A5 (gene 1577) | [13]

CCc1ccc(CCOc2ccc(CC3SC(=O)NC3=O)cc2)nc1 (stereo unspecified)
active: [3] 92.5 µM | CYP2C8 (gene 1558) 88.4 µM | CYP2C9 (gene 1559) 77.6 µM | CYP2E1 (gene 1571) 48.5 µM | [5] 91.3 µM | [8] 15.9 µM | [10] 88.3 µM | [11] 84 µM | [12] 68.5 µM | [13] 78.1 µM
inactive: [1] | [2] | [6] | CYP3A5 (gene 1577)

O=C(OCCOCCOC(=O)c1ccccc1)c1ccccc1
not listed: CYP4A11 (gene 1579) | [7] | [14]
inactive: all other assays above

CCc1nn(C2CCCCC2)c2cc(C3(C#N)CCC(C(=O)O)CC3)ccc12 (stereo unspecified)
active: [3] 82.8 µM | CYP2C8 (gene 1558) 79.8 µM | CYP2C9 (gene 1559) 63.4 µM | CYP2E1 (gene 1571) 60.6 µM | [4] 82.2 µM | [5] 77.5 µM | [6] 50 µM | [7] 12.1 µM | [8] 0.313 µM | [9] 87.8 µM | [10] 88.2 µM | [11] 56.7 µM | [12] 63.3 µM | [13] 77.1 µM
inactive: [1] | [2] | CYP3A5 (gene 1577)
